Data: PubChem BioAssay
For part of these data: Results with a measured potency or affinity are listed apart. Calls of active or inactive are those of the source.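 Rule for the calls, unless noted: active = compound raising the membrane signal above positive-control mean plus 3 SD in both repeats, and a primary screen hit; inactive = the rest.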

How the values were obtained:
[1] = system: TRPC4 beta (transient receptor potential cation channel C4), mouse; assay: activators of mouse TRPC4 channel, confirmation, cell-based, Fluo4 calcium, HEK293 TRPC4beta/mu-opioid, duplicates, 10 µM (AID 2426;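 active = fluorescence ratio normalized to control raised more than 50% in primary screen plus both repeat runs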;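 for activation: percent rise of integrated ratio over buffer wells lacking compound which define 0%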); conditions: Fluo4 calcium fluorescence, at 10 µM; active compounds read high
[2] = system: transient receptor potential cation channel C4 beta (TRPC4), mouse; assay: activators of mouse TRPC4 channel, confirmation, cell-based, second round, Fluo4, HEK293 TRPC4beta/mu-opioid, 1 µM (AID 2461;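 active = primary screen active and over 50% activation in each of two duplicate runs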;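 for activation: 0% = wells without test compound as baseline of integrated fluorescence ratio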); conditions: Fluo4 calcium fluorescence, at 1 µM; active compounds read high
[3] = system: TRPC4 (transient receptor potential cation channel C4 beta), mouse; assay: positive allosteric modulators of mouse TRPC4, confirmation, cell-based, second round, Fluo-4, HEK293 TRPC4beta/mu-opioid, 1 µM (AID 2554;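 active = primary screen hit whose fluorescence ratio, in both repeats, exceeds the weak agonist control mean by 3 SD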); conditions: DAMGO EC20, Fluo-4 calcium flux, at 1 µM; active compounds read high
[4] = system: TRPC4 beta (transient receptor potential cation channel C4), mouse; assay: positive allosteric modulators of mouse TRPC4, confirmation, cell-based, Fluo-4, HEK293 TRPC4beta/mu-opioid (AID 2555;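 active = primary screen hit whose calcium fluorescence ratio, in both repeats, exceeds the weak agonist control mean by 3 SD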); conditions: DAMGO EC20, Fluo-4 calcium flux, at 10 µM; active compounds read high
[5] = molecular target: Short transient receptor potential channel 4 (Mus musculus) (UniProt Q9QUQ5); assay: inhibitors of mouse TRPC4 channel, confirmation, cell-based, Fluo4, HEK293 TRPC4beta/mu-opioid (AID 2636;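 active = calcium signal cut by more than 3 SD below the full-agonist control yet still positive, in both repeats and the earlier primary screen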); conditions: DAMGO, Fluo4 calcium flux, at 10 µM; active compounds read high
[6] = molecular target: Short transient receptor potential channel 4 (Mus musculus) (UniProt Q9QUQ5); assay: inhibitors of mouse TRPC4 channel, confirmation, cell-based, second round, Fluo4, HEK293 TRPC4beta/mu-opioid, 1 µM (AID 2637;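 active = calcium signal ratio cut to more than 3 SD under the fully stimulated control mean yet still positive, in both repeats and the primary screen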); conditions: Fluo4 calcium flux, DAMGO, at 1 µM; active compounds read high
[7] = molecular target: Short transient receptor potential channel 4 (Mus musculus) (UniProt Q9QUQ5); assay: TRPC4 positive allosteric modulators, dose response, cell-based, HEK293 TRPC4/mu-opioid, Fluo-4 calcium, EC20 DAMGO (AID 434941;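 active = earlier screen potentiator hit that boosts the TRPC4 ion channel at some dose, with a dose response; inactive = no potentiation, no dose response, or not a prior hit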;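 note: calcium entry triggered by an EC20 dose of DAMGO at the co-expressed mu-opioid receptor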)
[8] = molecular target: Short transient receptor potential channel 4 (Mus musculus) (UniProt Q9QUQ5); assay: mouse TRPC4 channel inhibitors, dose response, cell-based, HEK293 TRPC4/mu-opioid, Fluo-4 calcium (AID 434942;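 active = primary screen inhibitor hit that blocks the TRPC4 channel at some tested dose, yielding a dose curve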)
[9] = molecular target: Short transient receptor potential channel 6 (Mus musculus) (UniProt Q61143); assay: inhibition of mouse TRPC6 channel, confirmation, selectivity assay for TRPC4 inhibitor project, cell-based, HEK293, membrane potential dye, duplicate (AID 434948;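 active = active in primary screen and both duplicates, each dropping signal beyond three positive-control SD with fluorescence still positive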); conditions: HEK293 TRPC6, membrane potential dye fluorescence, at 10 µM, stimulated with maximal-effect acetylcholine; active compounds read high
[10] = molecular target: Short transient receptor potential channel 6 (Mus musculus) (UniProt Q61143); assay: activation of mouse TRPC6 channel, confirmation, selectivity assay for TRPC4 activator project, cell-based, HEK293, membrane potential dye, duplicate (AID 434950;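 active = membrane potential signal rise above negative control mean plus 3 SD in both duplicates, also active in the earlier TRPC4 screen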;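 for activation: 0% = buffer only wells and 100% = acetylcholine maximal-effect wells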); conditions: HEK293 TRPC6, membrane potential fluorescence, at 10 µM; active compounds read high
[11] = molecular target: Short transient receptor potential channel 6 (Mus musculus) (UniProt Q61143); assay: TRPC6 potentiation by TRPC4 potentiator hits, confirmation, selectivity assay for TRPC4 potentiator project, HEK293 cells, membrane potential dye, duplicate (AID 434952); conditions: HEK293 TRPC6, membrane potential dye fluorescence, at 10 µM, maximal acetylcholine added after compound; active compounds read high
[12] = molecular target: Short transient receptor potential channel 4 (Mus musculus) (UniProt Q9QUQ5); assay: calcium flux activators in TRPC4/5HT1a cells, counter-screen for TRPC4 activator project, cell-based, second counter screen, HEK293 TRPC4/5HT1a, Fluo-4 (AID 434977;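 active = calcium signal rise above buffer-control mean plus 5 SD in both duplicates, and also a hit in the primary screen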;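 for activation: plate controls were assay buffer for no effect and maximal serotonin response for full effect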); conditions: Fluo-4 calcium flux, at 10 µM; active compounds read high
[13] = calcium flux inhibitors in TRPC4/5HT1a cells, confirmation, counter-screen for TRPC4 inhibitor project, cell-based, second counter screen, HEK293 TRPC4/5HT1a, Fluo-4 (AID 434978;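 active = primary screen active whose calcium signal fell more than 3 SD beyond the full-serotonin control mean in both duplicate plates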;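 note: serotonin given first at submaximal then at maximal dose after compound preincubation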); conditions: Fluo-4 calcium flux, at 10 µM, serotonin added to trigger calcium flux; active compounds read high
[14] = system: TRPC4 (mouse), co-expressed with 5HT1a in HEK293; assay: calcium flux potentiators in TRPC4/5HT1a cells, confirmation, counter-screen for TRPC4 potentiator project, cell-based, second counter screen, HEK293 TRPC4/5HT1a, Fluo-4 (AID 434979;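 active = signal rise over 3 SD above mean of control wells given weak agonist, in both repeats and first screen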); conditions: Fluo-4 calcium flux, at 10 µM, serotonin added at its EC20 dose; active compounds read high
[15] = calcium flux activation in mu-opioid HEK293 cells, confirmation, counter-screen for TRPC4 activator project, cell-based, HEK293 mu-opioid receptor line (AID 449723;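 active = hit in primary screen, with calcium signal over 5 SD above buffer well mean in both duplicates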;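 note: counter screen cells carry the mu-opioid receptor alone and lack TRPC4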); conditions: Fluo-4 calcium fluorescence, at 10 µM; active compounds read high
[16] = calcium flux enhancement in mu-opioid HEK293 cells, confirmation, counter-screen for TRPC4 allosteric potentiator project, cell-based, HEK293 mu-opioid receptor line (AID 449724;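 active = calcium signal rise more than 3 SD above the low-dose agonist control mean, in both duplicate plates and the primary screen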); conditions: Fluo-4 calcium flux, at 10 µM, compound added before EC20 DAMGO stimulus; active compounds read high

Sequence of Short transient receptor potential channel 6 (Mus musculus) (Q61143 whole entry, looked up): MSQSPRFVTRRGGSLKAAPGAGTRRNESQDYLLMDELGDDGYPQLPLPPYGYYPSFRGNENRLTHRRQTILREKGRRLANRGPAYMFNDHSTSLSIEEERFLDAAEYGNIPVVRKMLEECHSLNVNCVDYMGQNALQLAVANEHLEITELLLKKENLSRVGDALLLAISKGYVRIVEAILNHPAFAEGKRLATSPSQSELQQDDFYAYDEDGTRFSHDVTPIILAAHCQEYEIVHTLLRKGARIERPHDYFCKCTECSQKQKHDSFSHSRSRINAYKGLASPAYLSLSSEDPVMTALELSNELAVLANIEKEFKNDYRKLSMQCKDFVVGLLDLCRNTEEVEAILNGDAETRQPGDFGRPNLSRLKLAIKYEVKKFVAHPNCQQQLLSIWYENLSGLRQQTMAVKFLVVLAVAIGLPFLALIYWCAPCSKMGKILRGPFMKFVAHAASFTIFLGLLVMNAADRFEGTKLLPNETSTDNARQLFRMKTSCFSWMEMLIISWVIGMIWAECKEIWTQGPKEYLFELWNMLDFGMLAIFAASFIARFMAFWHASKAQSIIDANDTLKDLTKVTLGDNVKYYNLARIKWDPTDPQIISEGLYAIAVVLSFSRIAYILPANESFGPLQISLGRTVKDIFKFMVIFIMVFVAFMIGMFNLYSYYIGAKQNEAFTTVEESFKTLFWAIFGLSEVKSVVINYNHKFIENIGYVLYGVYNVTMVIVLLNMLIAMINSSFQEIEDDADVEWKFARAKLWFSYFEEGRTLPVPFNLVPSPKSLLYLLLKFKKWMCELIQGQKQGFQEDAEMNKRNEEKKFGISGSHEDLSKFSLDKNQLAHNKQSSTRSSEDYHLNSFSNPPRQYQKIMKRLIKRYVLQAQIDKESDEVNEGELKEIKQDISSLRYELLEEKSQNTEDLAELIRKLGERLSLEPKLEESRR
Sequence of Short transient receptor potential channel 4 (Mus musculus) (Q9QUQ5 whole entry, looked up): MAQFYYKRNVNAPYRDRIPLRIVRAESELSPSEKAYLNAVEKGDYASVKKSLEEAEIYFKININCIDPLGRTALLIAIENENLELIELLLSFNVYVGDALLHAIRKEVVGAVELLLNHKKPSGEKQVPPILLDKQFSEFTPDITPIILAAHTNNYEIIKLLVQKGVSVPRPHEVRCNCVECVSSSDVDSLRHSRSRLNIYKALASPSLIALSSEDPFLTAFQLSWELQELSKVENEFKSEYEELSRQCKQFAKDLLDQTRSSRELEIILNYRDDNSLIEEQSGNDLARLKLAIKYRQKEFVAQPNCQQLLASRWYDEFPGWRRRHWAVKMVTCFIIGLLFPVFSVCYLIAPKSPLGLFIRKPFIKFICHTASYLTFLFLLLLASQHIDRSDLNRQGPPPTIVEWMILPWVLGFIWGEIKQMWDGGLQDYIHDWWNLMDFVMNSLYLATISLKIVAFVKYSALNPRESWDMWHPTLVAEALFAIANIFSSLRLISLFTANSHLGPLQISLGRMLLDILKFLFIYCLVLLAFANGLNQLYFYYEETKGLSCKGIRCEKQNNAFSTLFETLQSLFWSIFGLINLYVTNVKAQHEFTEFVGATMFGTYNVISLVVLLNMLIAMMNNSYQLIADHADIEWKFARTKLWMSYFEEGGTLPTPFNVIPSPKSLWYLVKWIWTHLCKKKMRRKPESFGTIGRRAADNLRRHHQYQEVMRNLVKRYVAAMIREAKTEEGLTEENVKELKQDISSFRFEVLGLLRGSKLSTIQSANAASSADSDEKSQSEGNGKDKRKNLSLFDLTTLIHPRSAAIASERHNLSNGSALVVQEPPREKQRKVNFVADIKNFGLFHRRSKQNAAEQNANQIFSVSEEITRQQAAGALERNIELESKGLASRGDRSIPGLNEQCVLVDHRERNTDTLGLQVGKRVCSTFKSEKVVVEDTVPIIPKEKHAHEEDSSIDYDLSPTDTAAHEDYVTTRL

CCCN(CCC)CCCNC(=O)C1CCN(S(=O)(=O)c2cccc3nsnc23)CC1
activation [1]: 145% (active) | activation [2]: 95% (active) | outcome [3]: inactive | outcome [4]: inactive | outcome [5]: inactive | outcome [6]: inactive | outcome [7]: inactive | outcome [8]: inactive | outcome [9]: inactive | outcome [10]: inactive | outcome [11]: inactive | activation [12]: 54.7% (active) | outcome [13]: inactive | outcome [14]: inactive | outcome [15]: inactive | outcome [16]: inactive

CN(C)C(CNC(=S)Nc1ccc(F)cc1)c1cccnc1 (stereo not given)
activation [1]: 95% (active) | activation [2]: 82% (active) | outcome [3]: inactive | outcome [4]: inactive | outcome [5]: inactive | outcome [6]: inactive | outcome [7]: inactive | outcome [8]: inactive | outcome [9]: inactive | activation [10]: 28.5% (active) | outcome [11]: inactive | outcome [12]: inactive | outcome [13]: inactive | outcome [14]: inactive | outcome [15]: inactive | outcome [16]: inactive

CC1(C)CC(=O)c2cc(C(=O)NCc3ccco3)c(=O)n(-c3ccc(Cl)cc3)c2C1
outcome [1]: inactive | outcome [2]: inactive | outcome [3]: inactive | outcome [4]: inactive | outcome [5]: inactive | outcome [6]: inactive | outcome [7]: inactive | outcome [8]: inactive | outcome [9]: inactive | activation [10]: 66.5% (active) | outcome [11]: inactive | outcome [12]: inactive | outcome [13]: inactive | outcome [14]: inactive | outcome [15]: inactive | outcome [16]: inactive

CN1CCN(c2ccc(C(F)(F)F)cc2NC(=O)Nc2ccccc2)CC1
activation [1]: 103% (active) | outcome [2]: inactive | potentiation [3]: 24% (active) | outcome [4]: inactive | outcome [5]: inactive | outcome [6]: inactive | outcome [7]: inactive | outcome [8]: inactive | outcome [9]: inactive | outcome [10]: inactive | outcome [11]: inactive | activation [12]: 28.6% (active) | outcome [13]: inactive | potentiation [14]: 33.3% (active) | outcome [15]: inactive | outcome [16]: inactive

O=C(NCCCN1CCN(CCCNC(=O)c2ccc3c(c2)OCO3)CC1)c1ccc2c(c1)OCO2
activation [1]: 112% (active) | activation [2]: 76% (active) | outcome [3]: inactive | outcome [4]: inactive | outcome [5]: inactive | outcome [6]: inactive | outcome [7]: inactive | outcome [8]: inactive | outcome [9]: inactive | outcome [10]: inactive | outcome [11]: inactive | activation [12]: 37.2% (active) | outcome [13]: inactive | outcome [14]: inactive | outcome [15]: inactive | outcome [16]: inactive

COc1ccc(C(CCNCc2ccc(N(C)C)cc2)c2ccccc2OC)cc1 (stereo not given)
activation [1]: 133% (active) | outcome [2]: inactive | outcome [3]: inactive | outcome [4]: inactive | outcome [5]: inactive | outcome [6]: inactive | outcome [7]: inactive | outcome [8]: inactive | outcome [9]: inactive | outcome [10]: inactive | outcome [11]: inactive | activation [12]: 8.8% (active) | outcome [13]: inactive | outcome [14]: inactive | outcome [15]: inactive | outcome [16]: inactive

CCCCC(c1nnnn1CC1CCCO1)N1CCN(c2nc3ccccc3s2)CC1 (stereo not given)
activation [1]: 88% (active) | outcome [2]: inactive | outcome [3]: inactive | outcome [4]: inactive | outcome [5]: inactive | outcome [6]: inactive | outcome [7]: inactive | outcome [8]: inactive | outcome [9]: inactive | activation [10]: 60.5% (active) | outcome [11]: inactive | activation [12]: 12.7% (active) | outcome [13]: inactive | outcome [14]: inactive | outcome [15]: inactive | outcome [16]: inactive

COc1ccc(C2Nc3ccccc3C(=O)N2Cc2ccco2)cc1COc1ccc(NC(C)=O)cc1 (stereo not given)
outcome [1]: inactive | outcome [2]: inactive | outcome [3]: inactive | outcome [4]: inactive | outcome [5]: inactive | outcome [6]: inactive | outcome [7]: inactive | outcome [8]: inactive | outcome [9]: inactive | activation [10]: 29% (active) | outcome [11]: inactive | outcome [12]: inactive | outcome [13]: inactive | outcome [14]: inactive | outcome [15]: inactive | outcome [16]: inactive

CC(C)(C)c1cc(Cl)ccc1OCCn1ccnc1
activation [1]: 57% (active) | outcome [2]: inactive | outcome [3]: inactive | outcome [4]: inactive | outcome [5]: inactive | outcome [6]: inactive | outcome [7]: inactive | outcome [8]: inactive | outcome [9]: inactive | outcome [10]: inactive | outcome [11]: inactive | activation [12]: 17.9% (active) | outcome [13]: inactive | potentiation [14]: 14.1% (active) | outcome [15]: inactive | outcome [16]: inactive

CN(C)CCCN(C(=O)c1ccc(C(=O)c2ccccc2)cc1)c1nc2ccc(F)cc2s1
activation [1]: 83% (active) | outcome [2]: inactive | outcome [3]: inactive | outcome [4]: inactive | outcome [5]: inactive | outcome [6]: inactive | outcome [7]: inactive | outcome [8]: inactive | outcome [9]: inactive | outcome [10]: inactive | outcome [11]: inactive | outcome [12]: inactive | outcome [13]: inactive | outcome [14]: inactive | outcome [15]: inactive | outcome [16]: inactive

Cc1ccc2oc(=O)c3cnn(CC(=O)NC4CCN(Cc5ccccc5)CC4)c3c2c1
activation [1]: 68% (active) | outcome [2]: inactive | outcome [3]: inactive | outcome [4]: inactive | outcome [5]: inactive | outcome [6]: inactive | outcome [7]: inactive | outcome [8]: inactive | outcome [9]: inactive | outcome [10]: inactive | outcome [11]: inactive | outcome [12]: inactive | outcome [13]: inactive | outcome [14]: inactive | outcome [15]: inactive | outcome [16]: inactive

Cc1sc2ncnc(NC3CCN(Cc4ccccc4)CC3)c2c1C
activation [1]: 240% (active) | activation [2]: 199% (active) | outcome [3]: inactive | outcome [4]: inactive | outcome [5]: inactive | outcome [6]: inactive | outcome [7]: inactive | outcome [8]: inactive | outcome [9]: inactive | outcome [10]: inactive | outcome [11]: inactive | activation [12]: 145% (active) | outcome [13]: inactive | outcome [14]: inactive | outcome [15]: inactive | outcome [16]: inactive

CCCCN(CC)CCNC(=O)c1cc2c(C)nc3ccccc3c2o1
activation [1]: 128% (active) | outcome [2]: inactive | outcome [3]: inactive | outcome [4]: inactive | outcome [5]: inactive | outcome [6]: inactive | outcome [7]: inactive | outcome [8]: inactive | outcome [9]: inactive | outcome [10]: inactive | outcome [11]: inactive | activation [12]: 42.6% (active) | outcome [13]: inactive | outcome [14]: inactive | outcome [15]: inactive | outcome [16]: inactive

CN(C)C(CNC(=O)CCc1c[nH]c2ccccc12)c1ccccc1 (stereo not given)
activation [1]: 89% (active) | activation [2]: 83% (active) | outcome [3]: inactive | outcome [4]: inactive | outcome [5]: inactive | outcome [6]: inactive | outcome [7]: inactive | outcome [8]: inactive | outcome [9]: inactive | activation [10]: 26% (active) | outcome [11]: inactive | outcome [12]: inactive | outcome [13]: inactive | outcome [14]: inactive | outcome [15]: inactive | outcome [16]: inactive

FC(F)(F)c1cnc(N2CCCN(C(=S)Nc3ccccc3)CC2)c(Cl)c1
activation [1]: 208% (active) | activation [2]: 62% (active) | outcome [3]: inactive | outcome [4]: inactive | outcome [5]: inactive | outcome [6]: inactive | outcome [7]: inactive | outcome [8]: inactive | outcome [9]: inactive | outcome [10]: inactive | outcome [11]: inactive | activation [12]: 84.8% (active) | outcome [13]: inactive | outcome [14]: inactive | outcome [15]: inactive | outcome [16]: inactive
